Source: PubChem BioAssay AID1159580 (chemical genetic matrix, 2015)
Out of some 5,500 compounds screened, about 2,000 (36%) were called active. Not shown: some 18% with an inconclusive outcome. No stated cut-off is given here; in the data, active means normalized growth mostly below about 0.91 (no sharp cut-off); inconclusive means no clear call, values can overlap the other calls; inactive means mostly above about 0.92. The list shows a part of the results.

Experiment: chemical genetic growth profiling, strain panel (AID 1159580);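 further: tested at 20 µM; growth read once vehicle control cultures reached saturation at 30 °C; 1 = growth at the plate median or of vehicle wells; lower values mean less growth of the strain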
Conditions: growth OD

Measured: normalized growth

S=c1nc[nH]c2nc[nH]c12
inactive: S. cerevisiae deletion strains, locus YJR075W, strain HOC1, active compounds read low 0.996 | S. cerevisiae deletion strains, locus YKL009W, strain mrt4, active compounds read low 0.987 | S. cerevisiae deletion strains, locus YKL068W, active compounds read low 0.983 | S. cerevisiae deletion strains, locus YKL085W, strain MDH1 (second series), active compounds read low 0.966 | S. cerevisiae deletion strains, locus YKL085W, strain MDH1, active compounds read low 0.966 | S. cerevisiae deletion strains, locus YKL160W, strain elf1, active compounds read low 1.04 | S. cerevisiae deletion strains, locus YKR001C, strain vps1, active compounds read low 0.99 | S. cerevisiae deletion strains, locus YKR026C, strain gcn3, active compounds read low 1.01 | S. cerevisiae deletion strains, locus YKR091W, strain srl3, active compounds read low 0.996 | S. cerevisiae deletion strains, locus YLL001W, strain dnm1, active compounds read low 1.01 | S. cerevisiae deletion strains, locus YLL026W, active compounds read low 1.01 | S. cerevisiae deletion strains, locus YLL041C, strain sdh2, active compounds read low 0.989 | S. cerevisiae deletion strains, locus YLR027C, strain aat2, active compounds read low 1.02 | S. cerevisiae deletion strains, locus YLR039C, strain RIC1, active compounds read low 1 | S. cerevisiae deletion strains, locus YLR058C, strain SHM2, active compounds read low 0.982 | S. cerevisiae deletion strains, locus YLR102C, strain apc9, active compounds read low 0.978 | S. cerevisiae deletion strains, locus YLR113W, strain HOG1, active compounds read low 1 | S. cerevisiae deletion strains, locus YLR221C, strain rsa3, active compounds read low 1.01 | S. cerevisiae deletion strains, locus YLR258W, strain gsy2, active compounds read low 1.01 | S. cerevisiae deletion strains, locus YLR262C, strain YPT6 (second series), active compounds read low 1.03 | S. cerevisiae deletion strains, locus YLR262C, strain YPT6, active compounds read low 0.959 | S. cerevisiae deletion strains, locus YLR268W, strain sec22, active compounds read low 1 | S. cerevisiae deletion strains, locus YLR320W, strain mms22, active compounds read low 1.02 | S. cerevisiae deletion strains, locus YLR330W, strain CHS5, active compounds read low 0.992 | S. cerevisiae deletion strains, locus YLR342W, strain FKS1 (second series), active compounds read low 1 | S. cerevisiae deletion strains, locus YLR342W, strain FKS1, active compounds read low 1.02 | S. cerevisiae deletion strains, locus YLR357W, strain rsc2, active compounds read low 1.08 | S. cerevisiae deletion strains, locus YLR370C, strain arc18, active compounds read low 1.01 | S. cerevisiae deletion strains, locus YLR371W, strain rom2, active compounds read low 0.988 | S. cerevisiae deletion strains, locus YLR384C, strain iki3, active compounds read low 1 | S. cerevisiae deletion strains, locus YLR418C, strain cdc73, active compounds read low 1.01 | S. cerevisiae deletion strains, locus YML016C, strain PPZ1, active compounds read low 1 | S. cerevisiae deletion strains, locus YML032C, strain rad52, active compounds read low 1 | S. cerevisiae deletion strains, locus YML120C, strain ndi1, active compounds read low 0.986 | S. cerevisiae deletion strains, locus YML124C, strain tub3, active compounds read low 0.989 | S. cerevisiae deletion strains, locus YMR058W, strain fet3, active compounds read low 0.988 | S. cerevisiae deletion strains, locus YMR078C, strain ctf18, active compounds read low 0.973 | S. cerevisiae deletion strains, locus YMR125W, strain sto1, active compounds read low 1.07 | S. cerevisiae deletion strains, locus YMR129W, active compounds read low 1.01 | S. cerevisiae deletion strains, locus YMR205C, strain PFK2, active compounds read low 1.01 | S. cerevisiae deletion strains, locus YMR223W, strain ubp8, active compounds read low 0.949 | S. cerevisiae deletion strains, locus YMR231W, strain pep5, active compounds read low 1.02 | S. cerevisiae deletion strains, locus YMR263W, strain SAP30, active compounds read low 0.999 | S. cerevisiae deletion strains, locus YMR307W, strain GAS1, active compounds read low 1.08 | S. cerevisiae deletion strains, locus YNL067W, strain RPL9B, active compounds read low 0.996 | S. cerevisiae deletion strains, locus YNL071W, strain lat1, active compounds read low 1 | S. cerevisiae deletion strains, locus YNL183C, strain NPR1, active compounds read low 0.966 | S. cerevisiae deletion strains, locus YNL209W, strain ssb2, active compounds read low 1.03 | S. cerevisiae deletion strains, locus YNL233W, strain BNI4, active compounds read low 1 | S. cerevisiae deletion strains, locus YNL248C, strain rpa49, active compounds read low 1.05 | S. cerevisiae deletion strains, locus YNL250W, strain rad50, active compounds read low 0.974 | S. cerevisiae deletion strains, locus YNL271C, strain bni1, active compounds read low 0.979 | S. cerevisiae deletion strains, locus YNL298W, strain CLA4, active compounds read low 0.989 | S. cerevisiae deletion strains, locus YNL307C, strain MCK1, active compounds read low 0.988 | S. cerevisiae deletion strains, locus YNL322C, strain KRE1 (second series), active compounds read low 1.02 | S. cerevisiae deletion strains, locus YNL322C, strain KRE1, active compounds read low 0.994 | S. cerevisiae deletion strains, locus YNR049C, strain mso1, active compounds read low 1 | S. cerevisiae deletion strains, locus YNR052C, strain pop2, active compounds read low 0.979 | S. cerevisiae deletion strains, locus YOL006C, strain TOP1, active compounds read low 1.01 | S. cerevisiae deletion strains, locus YOL012C, strain htz1 0.693 | S. cerevisiae deletion strains, locus YOL147C, strain pex11, active compounds read low 0.982 | S. cerevisiae deletion strains, locus YOR001W, strain rrp6, active compounds read low 1 | S. cerevisiae deletion strains, locus YOR061W, strain CKA2, active compounds read low 0.993 | S. cerevisiae deletion strains, locus YOR069W, strain VPS5, active compounds read low 0.998 | S. cerevisiae deletion strains, locus YOR070C, strain gyp1, active compounds read low 1.01 | S. cerevisiae deletion strains, locus YOR080W, strain dia2, active compounds read low 1 | S. cerevisiae deletion strains, locus YOR083W, strain WHI5, active compounds read low 0.983 | S. cerevisiae deletion strains, locus YOR106W, strain vam3, active compounds read low 1.03 | S. cerevisiae deletion strains, locus YOR136W, strain idh2, active compounds read low 0.99 | S. cerevisiae deletion strains, locus YOR144C, strain elg1, active compounds read low 1 | S. cerevisiae deletion strains, locus YOR184W, strain ser1, active compounds read low 0.996 | S. cerevisiae deletion strains, locus YOR231W, strain MKK1, active compounds read low 1 | S. cerevisiae deletion strains, locus YOR265W, strain rbl2, active compounds read low 1.01 | S. cerevisiae deletion strains, locus YOR270C, strain vph1, active compounds read low 1.09 | S. cerevisiae deletion strains, locus YOR290C, strain snf2, active compounds read low 1.04 | S. cerevisiae deletion strains, locus YOR316C, strain cot1, active compounds read low 0.982 | S. cerevisiae deletion strains, locus YPL051W, strain arl3, active compounds read low 1.01 | S. cerevisiae deletion strains, locus YPL055C, strain LGE1, active compounds read low 0.992 | S. cerevisiae deletion strains, locus YPL078C, strain atp4, active compounds read low 0.997 | S. cerevisiae deletion strains, locus YPL106C, strain sse1, active compounds read low 1.01 | S. cerevisiae deletion strains, locus YPL240C, strain hsp82, active compounds read low 1.01 | S. cerevisiae deletion strains, locus YPL241C, strain CIN2, active compounds read low 0.994 | S. cerevisiae deletion strains, locus YPL256C, strain CLN2, active compounds read low 1.04 | S. cerevisiae deletion strains, locus YPR119W, strain clb2, active compounds read low 0.977 | S. cerevisiae deletion strains, locus YPR141C, strain kar3, active compounds read low 0.98 | S. cerevisiae deletion strains, locus YPR163C, strain tif3, active compounds read low 0.974 | S. cerevisiae deletion strains, locus YPR167C, strain met16, active compounds read low 0.988 | S. cerevisiae deletion strains, strain wtn01, active compounds read low 0.978 | S. cerevisiae strains, strain wild type, active compounds read low 1
